This is an account of results in PubChem BioAssay (NCI).

The nature of test [1]: NCI Yeast Anticancer Drug Screen. Data for the rad50 strain (AID 155).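 Also: 0% = growth of vehicle-only cultures of the same strain.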 Particulars: S. cerevisiae rad50 strain growth inhibition, stronger effect = higher value. The gist of the method:
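Genetically altered yeast (DNA repair pathway); compound treatment; growth inhibition vs vehicle ctrl.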

Test [2] can be described thus: NCI Yeast Anticancer Drug Screen. Data for the mec2-1 strain (AID 157). Particulars: S. cerevisiae mec2-1 strain, stronger effect = higher value. Put shortly:
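Growth inhibition is read against vehicle-treated controls after compound exposure of the mec2-1 yeast strain, which is defective in DNA damage repair or cell cycle control.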

A short description of test [3]: NCI Yeast Anticancer Drug Screen. Data for the sgs1 mgt1 strain (AID 161).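 Also: 0% = growth of cultures given vehicle only.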 Conditions: S. cerevisiae sgs1 mgt1 strain, stronger effect = higher value. Put shortly: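 Percent growth inhibition was derived by comparing compound-exposed mutant yeast with vehicle-exposed cultures. The strain carries alterations in DNA damage repair.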
Test [4] in a line: NCI Yeast Anticancer Drug Screen. Data for the cln2 rad14 strain (AID 165).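 Also: 0% = growth equal to vehicle treated cultures.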 Particulars: S. cerevisiae cln2 rad14 strain, stronger effect = higher value. The gist of the method: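 Growth inhibition, relative to vehicle-treated controls, is the read-out. The test organism is a yeast strain with defined genetic alterations, cln2 rad14.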
Test [5] in a line: NCI Yeast Anticancer Drug Screen. Data for the bub3 strain (AID 167). Particulars: S. cerevisiae bub3 mutant strain, stronger effect = higher value. Put shortly: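 Yeast carrying a defined mutation is treated with each compound, and growth is compared with that of vehicle-exposed cells to give inhibition.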
Test [6] in a line: NCI Yeast Anticancer Drug Screen. Data for the mlh1 rad18 strain (AID 175). Particulars: S. cerevisiae mlh1 rad18 strain growth inhibition, stronger effect = higher value. The gist of the method:
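Cells of a genetically altered yeast strain, deficient in DNA damage repair, were treated with compound. Their growth was then compared with that of vehicle-treated cultures to give inhibition.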

Where [7] appears, read: at 5.0 µM (retest, dose inferred, filed as 0.5).
[8] abbreviates: at 50.0 µM (retest, dose inferred, filed as 5.0).

Compounds without any hit were thinned out: in the full panel of roughly 79,000, 15% have a hit. Unmarked numbers belong to inactive results. Calls of active or inactive are those of the source. Rule as the data show it: active = growth inhibition above about 70%; inactive = the rest.

Consider `Cc1cc(O)c(C=NC(=S)C(N)=S)c(=O)o1`, for which the growth inhibition is 29% in test [1] (setting [7]); 43% in test [1] (setting [8]); -27.7% in test [1] (at 50.0 µM); 13% in test [2] (setting [7]); 42% in test [2] (setting [8]); -19.6% in test [2] (at 50.0 µM). Further, the growth inhibition is 22% in test [3] (setting [7]); 46% in test [3] (setting [8]); 8.7% in test [3] (at 50.0 µM); 14% in test [4] (setting [7]); 22% in test [4] (setting [8]); -4.4% in test [4] (at 50.0 µM). Further, the growth inhibition in test [5] (setting [7]) is 21%; in test [5] (setting [8]) it was 49%; in test [5] (at 50.0 µM) it was -26.5%; in test [6] (setting [7]) it was 17%; in test [6] (setting [8]), 42%; in test [6] (at 50.0 µM), -38%.
Turning to `Cc1cc(NCCCN(C)C)c2cc3ccc4cccc5ccc(c2n1)c3c45`, the growth inhibition in test [1] (setting [7]) is 1%; in test [1] (setting [8]) it was 54%; in test [1] (at 50.0 µM), 95.2% (active); in test [2] (setting [7]), -12%; in test [2] (setting [8]), 23%; in test [2] (at 50.0 µM), 90.4% (active). Moreover, the growth inhibition was -3% in test [3] (setting [7]); 47% in test [3] (setting [8]); 94.8% (active) in test [3] (at 50.0 µM); -2% in test [4] (setting [7]); 25% in test [4] (setting [8]); 63.8% in test [4] (at 50.0 µM). Also, the growth inhibition in test [5] (setting [7]) is -2%; in test [5] (setting [8]) it was 20%; in test [5] (at 50.0 µM), 94.5% (active); in test [6] (setting [7]) it was -2%; in test [6] (setting [8]), 58%; in test [6] (at 50.0 µM), 97.3% (active).
As to `CCCCC#CC(=O)OCCCCC`, the growth inhibition is -2% in test [1] (setting [7]); 0% in test [1] (setting [8]); -18.9% in test [1] (at 50.0 µM); 4% in test [2] (setting [7]); 1% in test [2] (setting [8]); -3.1% in test [2] (at 50.0 µM). For the same compound, the growth inhibition in test [3] (setting [7]) is 1%; in test [3] (setting [8]), 3%; in test [3] (at 50.0 µM), -13.4%; in test [4] (setting [7]) it was -5%; in test [4] (setting [8]), -2%; in test [4] (at 50.0 µM), 25.1%. The growth inhibition in test [5] (setting [7]) was 1%; in test [5] (setting [8]), 3%; in test [5] (at 50.0 µM), -14.6%; in test [6] (setting [7]) it was -2%; in test [6] (setting [8]), -4%; in test [6] (at 50.0 µM), -16.4%.
In the case of `C#CC[N+](CC)(CC)CCNC(=O)CCCCCCCCCCCCCCC`, the growth inhibition is 97% (active) in test [1] (setting [7]); 99% (active) in test [1] (setting [8]); 99.5% (active) in test [1] (at 50.0 µM); 81% (active) in test [2] (setting [7]); 99% (active) in test [2] (setting [8]); 99.7% (active) in test [2] (at 50.0 µM). The growth inhibition in test [3] (setting [7]) was 98% (active); in test [3] (setting [8]), 100% (active); in test [3] (at 50.0 µM) it was 99.6% (active); in test [4] (setting [7]), 51%; in test [4] (setting [8]), 99% (active); in test [4] (at 50.0 µM), 98.8% (active). The growth inhibition in test [5] (setting [7]) is 92% (active); in test [5] (setting [8]), 99% (active); in test [5] (at 50.0 µM), 99.6% (active); in test [6] (setting [7]), 49%; in test [6] (setting [8]), 99% (active); in test [6] (at 50.0 µM), 99.5% (active).
As for `COC1OC(CI)C(OC(c2ccccc2)(c2ccccc2)c2ccccc2)C(OC(c2ccccc2)(c2ccccc2)c2ccccc2)C1OC(c1ccccc1)(c1ccccc1)c1ccccc1` (stereo not given), the growth inhibition in test [1] (setting [7]) is -14%; in test [1] (setting [8]) it was -6%; in test [1] (at 50.0 µM), 96.4% (active); in test [2] (setting [7]), -17%; in test [2] (setting [8]), -22%; in test [2] (at 50.0 µM), 98.5% (active). Moreover, the growth inhibition in test [3] (setting [7]) was -8%; in test [3] (setting [8]), -18%; in test [3] (at 50.0 µM), 94.5% (active); in test [4] (setting [7]), -10%; in test [4] (setting [8]) it was 14%; in test [4] (at 50.0 µM), 97.8% (active). Also, the growth inhibition in test [5] (setting [7]) was 1%; in test [5] (setting [8]), -13%; in test [5] (at 50.0 µM) it was 97% (active); in test [6] (setting [7]) it was -17%; in test [6] (setting [8]) it was 11%; in test [6] (at 50.0 µM), 95.9% (active).
Turning to `O=C(/C=C/c1ccc2c(c1)OCO2)c1ccc(O)cc1`, the growth inhibition in test [1] (setting [7]) was -27%; in test [1] (setting [8]) it was -21%; in test [1] (at 50.0 µM), 61%; in test [2] (setting [7]), -13%; in test [2] (setting [8]), 21%; in test [2] (at 50.0 µM), 44%. Besides, the growth inhibition in test [3] (setting [7]) was -27%; in test [3] (setting [8]) it was -31%; in test [3] (at 50.0 µM), 40.8%; in test [4] (setting [7]), -7%; in test [4] (setting [8]), -11%; in test [4] (at 50.0 µM) it was 65.2%. For the same compound, the growth inhibition is -32% in test [5] (setting [7]); 5% in test [5] (setting [8]); 61.5% in test [5] (at 50.0 µM); -33% in test [6] (setting [7]); -17% in test [6] (setting [8]); 14.6% in test [6] (at 50.0 µM).
Regarding `COc1ccc(C2c3cc4c(cc3OC(N3CCOCC3)C2C)OCO4)c(OC)c1` (stereo not given), the growth inhibition is -3% in test [1] (setting [7]); 88% (active) in test [1] (setting [8]); 95.9% (active) in test [1] (at 50.0 µM); -10% in test [2] (setting [7]); 95% (active) in test [2] (setting [8]); 94.9% (active) in test [2] (at 50.0 µM). For the same compound, the growth inhibition was 2% in test [3] (setting [7]); 79% (active) in test [3] (setting [8]); 80.8% (active) in test [3] (at 50.0 µM); 18% in test [4] (setting [7]); 99% (active) in test [4] (setting [8]); 73.2% (active) in test [4] (at 50.0 µM). The growth inhibition was 7% in test [5] (setting [7]); 98% (active) in test [5] (setting [8]); 98% (active) in test [5] (at 50.0 µM); -26% in test [6] (setting [7]); 96% (active) in test [6] (setting [8]); 97.4% (active) in test [6] (at 50.0 µM).
With `CC(=O)C(C(=O)CCSCCO)C(SCCO)c1ccc(Cl)c(Cl)c1` (stereo not given), the growth inhibition in test [1] (setting [7]) is -1%; in test [1] (setting [8]) it was 64%; in test [1] (at 50.0 µM), 59.4%; in test [2] (setting [7]), -3%; in test [2] (setting [8]), 63%; in test [2] (at 50.0 µM), 79% (active). In addition, the growth inhibition in test [3] (setting [7]) was -1%; in test [3] (setting [8]), 81% (active); in test [3] (at 50.0 µM), 71.8% (active); in test [4] (setting [7]) it was -4%; in test [4] (setting [8]), 55%; in test [4] (at 50.0 µM) it was 40.1%. For the same compound, the growth inhibition in test [5] (setting [7]) is -6%; in test [5] (setting [8]), 70% (active); in test [5] (at 50.0 µM), 62.4%; in test [6] (setting [7]), -3%; in test [6] (setting [8]), 73% (active); in test [6] (at 50.0 µM) it was 73.8% (active).
Consider `COc1cccc2c1C(=O)c1c(O)c3c(c(O)c1C2=O)C[C@@](O)(/C(C)=N/NC(=O)c1ccc(Cl)c(Cl)c1)C[C@@H]3OC1CC(N)C(O)C(C)O1` (stereo not given in full), for which the growth inhibition was 89% (active) in test [1] (setting [7]); 99% (active) in test [1] (setting [8]); 42% in test [1] (at 50.0 µM); 25% in test [2] (setting [7]); 99% (active) in test [2] (setting [8]); 50.4% in test [2] (at 50.0 µM). The growth inhibition in test [3] (setting [7]) is 25%; in test [3] (setting [8]) it was 99% (active); in test [3] (at 50.0 µM), 44.6%; in test [4] (setting [7]), 5%; in test [4] (setting [8]) it was 98% (active); in test [4] (at 50.0 µM), 72.7% (active). In addition, the growth inhibition in test [5] (setting [7]) is 43%; in test [5] (setting [8]) it was 99% (active); in test [5] (at 50.0 µM), 98.5% (active); in test [6] (setting [7]), 33%; in test [6] (setting [8]), 99% (active); in test [6] (at 50.0 µM), 52.6%.
For the compound `Cc1ccc(NC(=S)N(CCC#N)C2CCCCC2)cc1C`, the growth inhibition in test [1] (setting [7]) is -12%; in test [1] (setting [8]), -10%; in test [1] (at 50.0 µM), 21.9%; in test [2] (setting [7]), -22%; in test [2] (setting [8]) it was -21%; in test [2] (at 50.0 µM) it was -7.55%. Moreover, the growth inhibition is -6% in test [3] (setting [7]); 10% in test [3] (setting [8]); 10.3% in test [3] (at 50.0 µM); -2% in test [4] (setting [7]); 3% in test [4] (setting [8]); 0.5% in test [4] (at 50.0 µM). The growth inhibition in test [5] (setting [7]) was 7%; in test [5] (setting [8]), 7%; in test [5] (at 50.0 µM), 1.85%; in test [6] (setting [7]), -27%; in test [6] (setting [8]), -28%; in test [6] (at 50.0 µM), 14.6%.
